Bioassay records deposited in PubChem by National Center for Advancing Translational Sciences (NCATS).
S2 tox = reduces viability in counter-screen for ATXN expression inhibitors; Potency, µM (doses to about 56.7 µM), actives largely listed as cytotoxic; S2 cells (HEK-293 line with an ATXN2-luciferase reporter) viability, CellTiter-Fluor protease fluorescence, 24 h; 400,000 tested, 0.49% active; further: nearly all actives have a fitted effect of over 40% in size
HttQ103 aggreg = inhibitors of mutant huntingtin aggregate formation in PC12 cells | 220,000 tested, 1.1% active | Potency, µM (highest dose often 46.1 µM), for inactives: at the highest dose activity change, negative = inhibition, hits mostly inhibitors | PC12 HttQ103-GFP aggregates, Acumen cytometry, 40 h; further: on the % scale 0 is the no-effect control and ±100 the full control effect; nearly all actives have a fitted effect of over 60% in size
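PC12/HTTQ103-GFP, ecdysone-inducible; teb 100 nM; cpd qHTS titration; GFP aggregates read on laser cytometer, Ex 488/Em 500-530 nm.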
ATXN2 expr inh = ATXN2 expression inhibition; HEK-293 ATXN2-luciferase reporter, luminescence, 24 h; Potency, µM (top dose mostly 57 µM), inactives show top-dose activity change, negative = inhibition, most hits filed as inhibitors; 360,000 tested, 0.72% active; AID 1745845; further: on the % scale 0 is the no-effect control and ±100 the full control effect; nearly all actives have a fitted effect of over 55% in size
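ATXN2-luciferase reporter cells (luciferase flanked by upstream and downstream ATXN2 gene portions) were treated 24 h at 37 °C with compounds at up to 57 uM. SteadyGlo luminescence gave expression; GF-AFC fluorescence gave viability.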
HTT ATP protect = protects HTT-Q103 PC12 cells, measured by ATP; PC12 HTT-Q103 induced, cytoprotection, ATP luminescence, 40 h; Potency, µM (highest dose often 56.4 µM), for inactives: cytoprotection (ATP increase), most hits filed as activators; 230,000 tested, 0.14% active; AID 1471; further: % of control where 0% means no effect; nearly all actives have a fitted effect of over 45% in size
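ATP quantification (ATPlite) reports survival of PC12 cells in which tebufenozide, 100 nM final, switches on Htt exon 1 with 103 glutamines linked to GFP; compounds are titrated.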
TGFb SMAD3 inh = inhibitors of TGF-b signaling. HepG2 CAGA-GFP TGF-b/SMAD3 reporter, GFP fluorescence, 18 h; TGF-beta stimulated, 500 pg/mL final. Potency, µM (highest dose often 46.1 µM), inactives show top-dose activity, negative = inhibition, most hits filed as inhibitors. 410,000 tested, 1.2% active. AID 588855; further: on the % scale 0 is the no-effect control and ±100 the full control effect; nearly all actives have a fitted effect of over 65% in size
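Using HEPG2 CAGA-GFP reporter cells at 1000 cells/well, we pinned test compounds, stimulated with recombinant TGF-beta (500 pg/mL final) and measured total well GFP after 18 h.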
HepG2 tox = kills HepG2 cells in TGF-b inhibitor counter-screen; HepG2 CAGA-GFP viability, ATP luminescence, 18 h; Potency, µM (doses to about 46.1 µM), inactives show top-dose activity change, negative = cytotoxicity, hits mostly cytotoxic; 410,000 tested, 0.76% active
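HepG2 CAGA-GFP cells (1000/well, DMEM with 1% FBS) received compound, then TGF-beta at 500 pg/mL final, and were incubated 18 hours at 37 degrees C. Viability was read by CellTiter-Glo luminescence. Media-only wells were set as complete cell-killing and DMSO as no toxicity.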
* = called active by the depositor; i = inactive; ? = inconclusive; . = no result shown; ! = not active in a repeat; [ ] = dose if it differs, or a comment. Sampled rows, rich in hits. Any-hit rate of the full collection: about 2.8%. The call rests on the fitted dose curve; in most records, active means well fitted curve in the direction sought with a large enough effect; inconclusive means small, poorly fitted or top-dose-only effect, or another doubt; inactive means no such curve, though single readings can be large; an effect the other way counts as inactive or inconclusive. Potency means the concentration at half of the fitted maximal effect.

SMILES	S2 tox	HttQ103 aggreg	ATXN2 expr inh	HTT ATP protect	TGFb SMAD3 inh	HepG2 tox
CCOC(=O)c1nn(-c2ccccc2)c(=O)c2c(N)scc12	i	3%	-13%	-10%[10 µM]	-19%	-98%
C[C@H](CO)N1C[C@H](C)[C@H](CN(C)Cc2ccncc2)Oc2ccc(NC(=O)Nc3ccc(C(F)(F)F)cc3)cc2CC1=O	28µM*	.	?	.	13µM*	-59%
CCN(CC)P(=O)(Nc1ccc(C)cc1Br)c1ccc(N(C)C)cc1NC(=O)c1ccco1 (stereo not drawn)	i	35µM*	-15%	25%	14%	-7%
COc1ccc(O)c(/C=N/NC(=S)Nc2cccnc2)c1	i	13µM*	.	-148%	?	-22%
O=S(=O)(c1cccc(Cl)c1)n1c(/C=C/c2ccccc2Cl)nc2ccccc21	.	.	.	.	?	10µM*
Cc1ccc(CNC(=O)c2cc3c(-c4ccc(Cl)cc4)nn(C)c3s2)o1	i	8.9µM*	?	-24%	?	-6%
COc1ccc(-c2cn(-c3ccc(Br)cc3)c3[n+]2CCS3)cc1	i	-26%	-13%	9%[10 µM]	?	-9%
CC1CCN(C(=O)CSc2c3c(nc4ccc(Cl)cc24)CCCC3)CC1	.	.	.	.	16µM*	-29%
C=CCC[C@@H](Cc1ccc(F)cc1)C(=O)OC[C@@H](Cc1c[nH]c2ccccc12)NC(=O)[C@H](CC=C)CC(=O)N[C@H](CO)Cc1ccccc1	25µM*	.	?	.	?	-80%
Cc1cccc(NC(=O)c2ccc([N+](=O)[O-])o2)n1	?	5%	-21%	14%	?	25µM*
O=C(CSc1ncc(-c2ccc(F)cc2)n1Cc1ccco1)Nc1ccc2c(c1)OCO2	?	7%	6%	-19%[10 µM]	?	-31%
CCOC(=O)c1ccc(N=c2sc(C(=O)OC)cc(=O)n2-c2ccc(C(=O)OCC)cc2)cc1	?	?	?	.	?	-35%
Cn1c(=O)c(C(=O)NNC(=O)c2ccc(Br)cc2)c(O)c2ccccc21	?	.	-11%	.	7.1µM*	-44%
Cc1ccc(CNC(=O)CSc2nc3n[nH]c(C)c3c(=N)n2-c2ccccc2Cl)cc1	.	.	.	.	?	-19%
COc1ccc(-c2nn(-c3ccccc3)cc2C(=O)N(C)CC(=O)Nc2cccc(F)c2)cc1	?	.	.	.	?	-38%
CC(=O)Nc1ccccc1NC(=O)CN(C)S(=O)(=O)c1ccc(C)cc1	i	0%	-1%	6%	0%	-5%
COc1ccc(/C=N/NC(=O)c2ccn[nH]2)cc1COc1ccc(Cl)cc1Cl	i	-5%	-5%	-16%	14µM*	-41%
Cc1cc(-c2cc(F)cc3c2OC(CNC(=O)CCn2cncn2)C3)ccc1F (stereo not drawn)	i	.	.	.	.	.
C=C[C@@]1(C)CC(=O)[C@@]2(O)[C@@]3(C)[C@@H](O)CCC(C)(C)[C@@H]3[C@H](OC(=O)CCN(C)C)[C@H](OC(C)=O)[C@@]2(C)O1	.	.	.	40µM*	.	.
Cc1ccccc1C(=O)NNC(=S)Nc1cccc(C(F)(F)F)c1	i	19%	?	.	?	10µM*
C[C@@H](c1ccccc1)N1C(=O)[C@H]2[C@@H]3[C@H](O)[C@H](O)CC(=O)[C@H]3CC[C@H]2C1=O	.	.	.	1%[10 µM]	.	.
CCc1ccc(-c2cc(C)no2)cc1S(=O)(=O)NCCCN1CCN(c2ccccc2)CC1	?	.	?	.	18µM*	-21%
O=C(CN1CC(c2ccccc2)CC1=O)N/N=C/c1cc(Br)ccc1O (stereo not drawn)	i	?	14µM*	-7%[10 µM]	-12%	2%
CC1=C(C(=O)OCc2ccccc2)N2C(=O)[C@@H](NC(=O)OCc3ccccc3)[C@H]2SC1	.	.	.	.	-20%	3%
Cc1ncc(-c2ccc(F)cc2)c(C2CCCN(Cc3cccc(O)c3)C2)n1 (stereo not drawn)	i	.	.	.	.	.
O=C(Oc1cccc2cccnc12)c1ccco1	i	-2%	-7%	-12%[10 µM]	13µM*	-53%
